The values below come from PubChem BioAssay AID1259415 (National Center for Advancing Translational Sciences (NCATS), 2018).

Hit rate of the full screen: of about 410,000 compounds, about 18,000 (4.4%) were called active. Inconclusive results (about 7%) are left out. This excerpt belongs to a sample that is enriched for actives. Values without a mark were called inactive. Rule as the data show it: active = activity change below about -60%; inconclusive = no clear call, values can overlap the other calls; inactive = above about -39%.
% is scaled to controls: 0 for no effect and ±100 for the full control effect.

A short description of this test: qHTS Assay for inhibitors of the human cytomegalovirus (HCMV). The settings on record: HFF cells, HCMV-luciferase reporter, 72 h; at 57.5 µM; active compounds read low. Summed up:
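Luciferase read-out from HCMV-luciferase-infected HFFs (MOI 1 PFU/cell) 72 h post infection at 37C; compounds added after 16 h cell attachment; activity normalized between buffer-only basal and Salinomycin (10uM) inhibitor controls.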
For orientation: In qHTS, concentration-response curves come from the screen itself.
On to `CCCS(=O)(=O)NC(=O)C1(C)CCCN(C(=O)c2cc(C)on2)C1` (configuration not stated), for which the activity change, negative = inhibition is 32.5%.
For `CCC(=O)c1ccc(OCC(O)CN2CCN(c3cccc(C(F)(F)F)c3)CC2)cc1` (configuration not stated) the value was -2.36%; for `CCc1cc2c(cc3c(=O)n(CC(=O)NCc4cccc(Cl)c4)nc(CC)n32)s1`, 34.4%.
Regarding `CCOC(=O)c1c(CN2CCOCC2)n(-c2ccccc2)c2ccc(O)cc12`, the activity change, negative = inhibition is -73% (active).
For `O=C1CCCC2=C1C(c1cccs1)n1nc(SCc3ccccc3)nc1N2` (configuration not stated) the value was -15.6%; for `C/C(=N\NC(=O)CNc1cccc2ccccc12)c1ccc(Br)s1`, 21.2%; for `Cc1nn(CCOc2ccccc2)c(=O)n1-c1ccccc1F`, 69.3%.
To `CC(C)(C)C1CCc2c(sc3nc(SCC(N)=O)nc(N)c23)C1` (configuration not stated) belongs -100% (active).
To `CCCCNC(=O)c1onc(CSc2cccc(OC)c2)c1C(=O)O` belongs 31.1%; to `Cc1ccc(-c2nc3cccc(C)n3c2Nc2ccc3c(c2)OCCO3)cc1`, 76%.
As to `CN(CCc1ccccc1)c1ccc([N+](=O)[O-])cn1`, the activity change, negative = inhibition is 12.9%.
`COC(=O)CC(CC(=O)OC)n1cccc1`: the activity change, negative = inhibition is 19.2%.
Regarding `COc1ccc(N2CCN(C3=NS(=O)(=O)C(c4cccc(Br)c4)=C3C)CC2)cc1`, the activity change, negative = inhibition is -29.4%.
For `CC(=O)Nc1ccc(S(=O)(=O)Nc2cc(C)cn(Cc3ccc(C)cc3)c2=O)cc1` the value was -7.02%.
To `CCc1ccc(NC(=O)Cn2c(=O)n(CCC(=O)NCc3ccc4c(c3)OCO4)c(=O)c3ccccc32)cc1` belongs 7.9%; to `O=C(C1CCC1)N1CCc2cc(S(=O)(=O)NCc3cccnc3)ccc21`, -32%.
Regarding `COc1c(Cl)cc(Cl)cc1C(=O)Nc1cccc2cccnc12`, the activity change, negative = inhibition is 33.4%.
Take `Nc1cc(N)nc(SCC(=O)Nc2cccc(S(=O)(=O)N3CCCCC3)c2)n1`: the activity change, negative = inhibition is -9.15%.
For `O=C(CCNC(=O)c1ccc(Br)cc1)Nc1cccc(S(=O)(=O)N2CCCCC2)c1` the value was -23.8%; for `Cc1cccc(Nc2nc(C)nc(N)c2S(=O)(=O)c2ccccc2)c1`, 0.44%.
To `C[C@@H]1Cn2cnc(C(=O)Nc3ccc(CNC(=O)OC(C)(C)C)cc3)c2C(=O)N1` belongs -101% (active); to `CC(=O)N1CCC(N(C(=O)Nc2ccc(Cl)cc2)C(C)C)CC1`, -34.8%.
With `CCOC(=O)C(C)n1cnc2scc(-c3ccc(C)c(C)c3)c2c1=O` (configuration not stated), the activity change, negative = inhibition is -39.3%.
As for `O=C(Nc1ccc2nc(SCC(=O)N3CCc4ccccc43)sc2c1)c1ccccc1F`, the activity change, negative = inhibition was 26.3%.
Turning to `COCCNC(=O)c1ccc2c(c1)ncn2-c1ccc(C)c(Cl)c1`, the activity change, negative = inhibition is 52.5%.
For `CCOc1ccc(OCC)c(Nc2nc3ccccc3n3nnnc23)c1`, the activity change, negative = inhibition was -1.18%.
For `COc1cc(NC(=O)CN2CCN(S(=O)(=O)c3ccc(Br)cc3)CC2)cc(OC)c1` the value was 10.7%.
Take `Cc1ccc(NC(=O)Cn2c(=O)n(-c3ccccc3)c(=O)c3c4c(sc32)CCCC4)cc1`: the activity change, negative = inhibition is 2.61%.
Take `CN(c1ccccc1)S(=O)(=O)c1cccc(C(=O)NNC(=O)c2ccncc2)c1`: the activity change, negative = inhibition was -31.6%.
To `CC1CCCC(C)N1C(=O)CN1CCN(c2nc(-c3ccc(F)cc3)cs2)CC1` (configuration not stated) belongs -63.2% (active).
Consider `Cc1cccc(N2CCN(C(=O)CCn3c(=O)c4cccn4c4cccnc43)CC2C)c1` (configuration not stated), for which the activity change, negative = inhibition was 15%.
For the compound `COc1ccccc1CNC(=O)c1ccccc1NC(=O)c1nsc2ccccc12`, the activity change, negative = inhibition was 12.6%.
Regarding `Cc1ccc(NC2=NC(c3ccccc3)n3c(nc(C)cc3=O)N2)cc1` (configuration not stated), the activity change, negative = inhibition is -12%.
To `CCN1/C(=C/C(=S)Nc2ccccc2)Sc2ccccc21` belongs -90.8% (active); to `COc1cc(C(C(=O)NC2CCCC2)N(Cc2ccccc2)C(=O)c2snc(C(N)=O)c2N)ccc1O` (configuration not stated), -99.2% (active); to `CCOc1ccccc1CNCc1c(C(=O)O)c(C)n(Cc2ccc(C)cc2)c1C`, 2.89%.
For the compound `O=C(COc1ccccc1F)Nc1ccc(C(=O)OCc2cc(=O)n3nc(C4CC4)sc3n2)cc1`, the activity change, negative = inhibition was 10.3%.
To `CCn1c(NCCc2ccc(OC)c(OC)c2)nc2c1c(=O)n(C)c(=O)n2C` belongs -71.3% (active); to `COc1ccc(C)cc1-n1nnnc1SCC(=O)c1cc(C)n(Cc2ccco2)c1C`, 39.6%.
For `Cc1cc(C)cc(NC(=S)NCCc2c[nH]c3ccccc23)c1` the value was -73.6% (active); for `Cc1ccc(CCNC(=O)c2nnc(Cc3cccc(F)c3)o2)cc1`, -16.3%.
On to `NC(=O)C1CCN(C(=O)c2cccc(NC(=O)c3nsc4ccccc34)c2)CC1`, for which the activity change, negative = inhibition is 40.7%.
To `NS(=O)(=O)c1ccc(CCNC(=O)CN2C(=O)c3ccccc3S2(=O)=O)cc1` belongs -13%; to `C/C(=C/c1ccccc1)C(=O)N1CCN(c2ccccc2)CC1`, -16.3%.
For `Cc1cccc(NC(=O)c2ccc3nc(C(C)C)oc3c2)c1C` the value was -5.74%; for `CCN(CC)c1ccc(NC(=O)CN2CCN(c3ccccn3)CC2)cc1`, 28.5%.
For `COc1ccc(-c2csc(NC3OC(=O)c4ccccc43)n2)cc1` (configuration not stated) the value was -107% (active).
Turning to `O=C(Cn1nc(C(F)(F)F)c2c1CCC2)NCc1ccc(F)cc1`, the activity change, negative = inhibition was -0.659%.
Take `Cc1cccc(OCCSc2nc3ccc(NC(=O)COc4ccccc4C)cc3s2)c1`: the activity change, negative = inhibition was -12.2%.
To `CC(=NNC(=O)c1ccncc1)c1ccc(Cl)c(Cl)c1` belongs -31%.
As to `CCOC(=O)N1CCC(NC(=O)c2cnn(-c3cccc(C)c3)c2C2CCN(C(=O)OC(C)(C)C)CC2)CC1`, the activity change, negative = inhibition was 0% (active).
In the case of `CCOC(=O)c1cc2c(=O)n3ccccc3nc2n(CC2CCCO2)c1=NC(=O)c1ccccc1F` (configuration not stated), the activity change, negative = inhibition was 5.02%.
Turning to `Cc1ccccc1Cn1nc(C)c(NC(=O)c2cc(-c3ccc(F)cc3)on2)c1C`, the activity change, negative = inhibition was -10.2%.
For the compound `CC1(C(=O)O)CCN1C(=O)/C=C/c1ccccc1` (configuration not stated), the activity change, negative = inhibition was -1.81%.
For `Cc1c(Cl)cccc1NC(=O)N1CCN(C(=O)c2nsc3ccccc23)CC1` the value was 0%.
For the compound `CCOC(=O)c1ccc(NC(=O)Cn2cc(S(=O)(=O)Cc3ccccc3F)c3ccccc32)cc1`, the activity change, negative = inhibition is 0%.
To `CCC1=Nc2cc(C(=O)NCC(C)c3ccccc3)ccc2Sc2ccc(C)cc21` (configuration not stated) belongs -7.44%; to `O=C(CCC1N=C2c3ccccc3N=C(SCc3ccccc3F)N2C1=O)NCCc1ccccc1` (configuration not stated), -29%; to `O=C(c1ccc2c(c1)OCO2)N1CCNc2ccccc2C1`, -3.54%.
For `O=C1c2ccccc2C(=O)N1CCOc1ccc(F)cc1` the value was -3.7%; for `CN(c1ccccc1)c1ccc([N+](=O)[O-])c2nonc12`, -75% (active); for `CC1CC(C)CN(C(=O)CSc2nnc(CSc3ncccn3)n2C)C1` (configuration not stated), -15.8%.
For `CCCCOc1ccc(C(=O)NCC(=O)OCC(=O)c2c(N)n(C)c(=O)n(C)c2=O)cc1` the value was -28.8%.
As for `O=c1cc(O)c(-c2cccc(C(F)(F)F)c2)c(Cl)[nH]1`, the activity change, negative = inhibition was -14.8%.
For `CN(c1ccccc1)S(=O)(=O)c1cc(C(=O)OCC(=O)N2CCN(C(=O)c3ccco3)CC2)ccc1Cl` the value was -12%.
`Cc1ccc(-c2cn3cc(C)ccc3n2)cc1`: the activity change, negative = inhibition is -91.4% (active).
For `Cc1ccn(-c2cccc(-n3ccc(C)n3)n2)n1` the value was 65.3%.
With `COc1ccc(-c2cc(C(F)(F)F)n3nc(-c4ccccc4)cc3n2)cc1OC`, the activity change, negative = inhibition was -15.9%.
To `O=[N+]([O-])c1cc(-c2nc(-c3ccccc3)no2)ccc1NCc1ccco1` belongs 82.5%; to `O=C1CCC(C(=O)OCC(=O)Nc2ccc(OC(F)F)cc2)=NN1`, 5.49%.
For `CN(C(=O)CN1C(=O)S/C(=C\c2ccccc2F)C1=O)C1CCS(=O)(=O)C1` (configuration not stated) the value was -18.9%; for `O=S(=O)(NCCc1ccc(Cl)cc1)c1cccs1`, -79.1% (active); for `Cc1cc(C)c2oc(C(=O)Nc3ccc(S(=O)(=O)N4CCCCCC4)cc3)cc(=O)c2c1`, -9.78%.
To `O=C(N/N=C/c1c(O)n(C2CC2)c(=S)[nH]c1=O)c1ccccc1` belongs -8.42%.
Take `O=C(CN1C(=O)COc2ccc(S(=O)(=O)N3CCCCCC3)cc21)N1CCN(c2cccc(C(F)(F)F)c2)CC1`: the activity change, negative = inhibition was -23.3%.
For `CC(=O)NN1C(=O)c2ccccc2NC1c1ccccc1` (configuration not stated) the value was 44.7%; for `Cc1nc2nc(NCc3cccc(Br)c3)[nH]n2c(=O)c1Cc1ccccc1`, -3.03%.
To `CCOc1ccc(OCc2ccc(C(=O)N(C)c3ccccc3)o2)cc1` belongs 41.3%.
Regarding `O=c1c2ccccc2nc2n1C(CSCc1cccc(C(F)(F)F)c1)CS2` (configuration not stated), the activity change, negative = inhibition is -67.5% (active).
For `CCC(=O)N1CCc2cc(S(=O)(=O)NC(C(=O)N3CCc4ccccc4C3)C(C)C)ccc21` (configuration not stated), the activity change, negative = inhibition was -14.7%.
For `Cc1ccc(C(=O)N/C(=C\c2cn(S(=O)(=O)N(C)C)c3ccccc23)C(=O)N2CCCC2)cc1` the value was -95.9% (active).
Consider `CCOc1ccccc1NC(=O)c1ccc2c(c1)CCN2S(=O)(=O)c1ccc(C)cc1`, for which the activity change, negative = inhibition is 18.6%.
For `Cc1cccc(Cn2cccc(C(=O)Nc3ccc4c(c3)OCCO4)c2=O)c1` the value was -12.1%; for `COC(C(=O)Nc1ccc(S(=O)(=O)Nc2ccc(C)c(C)c2)cc1)c1ccccc1` (configuration not stated), -97.3% (active); for `CCOc1ccc(NC(=O)C2CCN(S(=O)(=O)c3cc(-c4noc(C)n4)ccc3C)CC2)cc1`, 10.9%.
To `COc1ccc(S(=O)(=O)N2CCCCC2)cc1NC(=O)COc1ccccc1` belongs -25.1%.
Consider `CCC(C)N1C(=O)S/C(=C/c2ccc(Sc3nc4ccccc4[nH]3)o2)C1=O` (configuration not stated), for which the activity change, negative = inhibition is -91.5% (active).
